In paper PMC5540273 (PLoS ONE, 2017):

Tests used:
Settings in all cases: concentration: 1 μM, replicates: in singlicate; n = 1
[1] = tested on: T1, FAK
T1 construct: gene PTK2

[2] = tested on: FER
[3] = tested on: FES
[4] = tested on: FGFR1
[5] = tested on: FGFR2
[6] = tested on: FGFR3
[7] = tested on: FGFR4
[8] = tested on: FGR
[9] = tested on: FLT1
[10] = tested on: FLT3-autoinhibited
[11] = tested on: FLT3
[12] = tested on: FLT4
[13] = tested on: FRK
[14] = tested on: FYN
[15] = tested on: GAK
[16] = tested on: T2, GCN2(Kin.Dom.2,S808G)
T2 construct: gene EIF2AK4

[17] = tested on: GRK1
[18] = tested on: T3, GRK2
T3 construct: gene ADRBK1

[19] = tested on: T4, GRK3
T4 construct: gene ADRBK2

[20] = tested on: GRK4
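Further: KINOMEscan kinase panel screen.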

Compound | %Inh [1] | %Inh [2] | %Inh [3] | %Inh [4] | %Inh [5] | %Inh [6] | %Inh [7] | %Inh [8] | %Inh [9] | %Inh [10] | %Inh [11] | %Inh [12] | %Inh [13] | %Inh [14] | %Inh [15] | %Inh [16] | %Inh [17] | %Inh [18] | %Inh [19] | %Inh [20]
COC(=O)c1c(-c2ccccc2)c2cc(C(=O)O)ccc2c(=O)n1Cc1ccccc1 | 0% | 0% | 0% | 0% | 3% | 0% | 0% | 0% | 7% | 3% | 0% | 0% | 48% | 0% | 0% | 10% | 0% | 0% | 3% | 23%
Cl.O=C(Nc1cccc(-c2nn3ncccc3c2-c2ccnc(Nc3cccnc3)n2)c1)c1c(F)cccc1F [GSK312879] | 0% | 10% | 11% | 8% | 0% | 23% | 8% | 40% | 45% | 4% | 0% | 9% | 15% | 21% | 8% | 0% | 20% | 0% | 27% | 0%
Nc1nc(-c2nccs2)c(-c2ccnc3ccccc23)s1 [GW693542] | 0% | 15% | 0% | 8% | 0% | 0% | 8% | 9% | 24% | 0% | 2% | 0% | 0% | 17% | 45% | 17% | 0% | 0% | 39% | 21%
Cc1nnc(-c2ccc3occ(-c4ccc(S(C)=O)cc4)c3c2)[nH]1 (stereo not drawn) | 0% | 0% | 14% | 0% | 0% | 0% | 3% | 19% | 0% | 31% | 33% | 18% | 1% | 0% | 24% | 0% | 20% | 0% | 40% | 11%
COc1ccccc1CNC(=O)c1cc(C(=O)c2ccccc2C)c[nH]1 [GSK364507] | 0% | 8% | 0% | 0% | 16% | 4% | 11% | 23% | 18% | 0% | 0% | 5% | 0% | 42% | 15% | 9% | 0% | 0% | 37% | 0%
O=S(=O)(c1ccc(-c2ccnc3[nH]ccc23)cc1)N1CCCC1 [GSK846226] | 0% | 12% | 0% | 0% | 0% | 12% | 2% | 16% | 22% | 8% | 0% | 0% | 0% | 25% | 28% | 0% | 0% | 0% | 0% | 0%
COc1cc2nccc(Nc3ccc(NC(=O)c4ccc(C)cc4)c(O)c3)c2cc1OC.Cl [GW440132] | 0% | 45% | 5% | 22% | 22% | 2% | 6% | 37% | 30% | 0% | 0% | 0% | 25% | 17% | 11% | 0% | 0% | 0% | 29% | 0%
CN(C)CCN(C)C(=O)c1cc(-c2ccncc2)c(-c2ccc(Cl)c(O)c2)o1.Cl.Cl [SB-710397] | 0% | 0% | 0% | 0% | 0% | 5% | 0% | 16% | 43% | 0% | 0% | 7% | 43% | 0% | 29% | 0% | 4% | 0% | 54% | 0%
Cc1cccc(-c2nc(Nc3ccncc3)c3ccccc3n2)n1 [GW855857] | 31% | 0% | 13% | 5% | 7% | 2% | 6% | 31% | 0% | 0% | 0% | 1% | 15% | 13% | 0% | 0% | 0% | 0% | 0% | 0%
CCn1c(-c2ccccn2)nc2cnccc21 [SB-736398] | 0% | 2% | 30% | 1% | 48% | 77% | 1% | 41% | 21% | 0% | 2% | 0% | 17% | 0% | 9% | 10% | 1% | 5% | 78% | 1%
Cn1ccc2ncnc(Oc3cccc(C(=O)Nc4ccccc4)c3)c21 | 5% | 8% | 4% | 0% | 0% | 0% | 6% | 5% | 54% | 15% | 17% | 0% | 27% | 8% | 0% | 14% | 0% | 0% | 8% | 3%
COc1ccc(C2=C(Nc3cccc(C(=O)O)c3)C(=O)NC2=O)cc1 [SB-390765] | 13% | 0% | 21% | 13% | 13% | 14% | 0% | 6% | 4% | 17% | 23% | 15% | 0% | 0% | 8% | 0% | 30% | 0% | 50% | 14%
COc1ccccc1-c1ccc2c(NC(=O)C3CC3)n[nH]c2n1 [SB-711239] | 0% | 4% | 22% | 0% | 12% | 8% | 10% | 26% | 6% | 0% | 5% | 0% | 0% | 5% | 14% | 10% | 13% | 0% | 0% | 28%
Cl.Oc1ccc(-c2nc(-c3ccccc3)[nH]c2-c2ccncc2)cc1 [SB-428218] | 0% | 0% | 17% | 0% | 4% | 0% | 9% | 62% | 0% | 0% | 0% | 0% | 37% | 23% | 36% | 8% | 57% | 0% | 75% | 0%
Cc1c(O)cccc1Nc1ccnc2ccc(C(F)(F)F)cc12.Cl [GW466413] | 0% | 15% | 0% | 0% | 0% | 0% | 0% | 58% | 28% | 0% | 0% | 9% | 79% | 68% | 64% | 9% | 14% | 0% | 8% | 0%
